From PubChem
This is a sample that favours compounds with a hit; in the whole collection about 2.9% have one here.
PTAP TSG101 blk = blocks PTAP/TSG101 interaction to inhibit HIV-1 budding. Potency, µM (titrated, usually from 115 µM), without a hit: at the highest dose activity change, negative = inhibition, actives largely listed as inhibitors. 340,000 tested, under 10 active. AID 493005. Fluorescence polarization, FITC-PTAP peptide / Tsg101 binding. Q99816; active = well fitted inhibition curve with a large enough effect in the main read-out, with a control signal flat, not every such curve was filed as active; inconclusive = small, poorly fitted or top-dose-only effect, or effect the other way, or a change in a side signal; inactive = no such curve, though single readings can be large or run the other way; note: potency is the fitted concentration of half-maximal effect; % of control where 0% means no effect
Target sequence (Q99816 whole entry, looked up): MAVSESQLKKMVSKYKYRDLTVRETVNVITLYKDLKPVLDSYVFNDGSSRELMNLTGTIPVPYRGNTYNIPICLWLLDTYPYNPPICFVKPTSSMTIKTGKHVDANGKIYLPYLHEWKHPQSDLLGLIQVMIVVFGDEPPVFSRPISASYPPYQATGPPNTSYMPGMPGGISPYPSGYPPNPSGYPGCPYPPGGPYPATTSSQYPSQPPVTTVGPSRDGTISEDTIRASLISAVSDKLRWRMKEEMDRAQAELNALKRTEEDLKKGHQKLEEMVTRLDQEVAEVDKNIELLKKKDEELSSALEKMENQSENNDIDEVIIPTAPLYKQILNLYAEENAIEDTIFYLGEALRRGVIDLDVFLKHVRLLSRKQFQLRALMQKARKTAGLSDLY
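Compounds were pin-transferred onto Tsg101 binding domain (10 uM final) in HEPES pH 7.5 buffer, then FITC-PTAP peptide was added at 50 nM final. After 20 min at RT, polarization reported peptide displacement across a qHTS concentration series.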
DRD3 antagonist = D3 dopamine receptor (human) antagonism | P35462 | D3R cells, DiscoveRx beta-arrestin luminescence, antagonist mode; hits give low values | max response, negative = inhibition, % | 360,000 compounds, 2.5% hits | AID 652054; in the data active = max response below about -50%; inconclusive = no clear call, values can overlap the other calls; note: % is set by controls: 0 for no effect and ±100 for the full control effect
Target sequence (P35462 whole entry, looked up): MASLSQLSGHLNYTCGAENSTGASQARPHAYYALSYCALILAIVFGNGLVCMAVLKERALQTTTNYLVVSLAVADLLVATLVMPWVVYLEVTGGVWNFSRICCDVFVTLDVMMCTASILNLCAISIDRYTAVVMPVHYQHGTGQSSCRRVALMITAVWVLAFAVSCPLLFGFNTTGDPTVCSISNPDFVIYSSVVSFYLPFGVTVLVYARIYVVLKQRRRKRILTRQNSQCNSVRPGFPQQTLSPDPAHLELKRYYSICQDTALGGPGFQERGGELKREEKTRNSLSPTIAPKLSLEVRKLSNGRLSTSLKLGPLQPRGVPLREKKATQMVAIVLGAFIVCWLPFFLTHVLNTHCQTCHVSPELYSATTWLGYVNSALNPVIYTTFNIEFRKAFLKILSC
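Cells expressing the human receptor were seeded at 1500 cells/well, incubated overnight at 37 degrees C in 5% CO2, then exposed to library compounds with dopamine controls for 90 minutes at 37 degrees C before luminescent detection.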
DRD3 agonist = D3 dopamine receptor (human) agonism; D3R DiscoveRx beta-arrestin cells, luminescence, 90 min; 410,000 compounds, 0.58% hits; P35462; max activation, %; in the data active = max activation above about 30%; note: 0% is about no effect
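Agonist mode: compounds and dopamine controls were applied to plated cells for 90 min at 37 degrees C after an overnight attachment at 1500 cells/well. Luminescent read-out followed 30 - 60 minutes at room temperature with DiscoveRx detection reagent.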
MmCpn inh = M. maripaludis TRiC chaperonin inhibition. purified Mm-Cpn ATPase, ADP Transcreener TR-FRET. Potency, µM (doses to about 76.9 µM), for the others: at the top dose activity, negative = inhibition, most hits filed as inhibitors. 330,000 compounds, 0.031% hits. AID 504842; active = well fitted inhibition curve with a large enough effect; inconclusive = small, poorly fitted or top-dose-only effect; note: potency is the fitted concentration of half-maximal effect; % is set by controls: 0 for no effect and ±100 for the full control effect; nearly all actives have a fitted effect of over 80% in size
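ATPase read-out: TR-FRET ADP immunoassay (anti-ADP Eu cryptate vs ADP-d2), ex 320 nm, em 590/665 nm; signal drops as ADP forms. Enzyme 25 nM, ATP 10 uM, 30 min at 37°C after 10 min compound preincubation.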
Rango complex inh = inhibitors of Rango-importin beta complex formation; Potency, µM (top dose mostly 92.2 µM), without a hit: top-dose inhibition of complex formation; AID 540263; 340,000 compounds, 0.031% hits; Q14974; Rango CFP/YFP FRET sensor + importin beta, 45 min;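 note: potency is the fitted concentration of half-maximal effect; 0% = DMSO wells and 100% = buffer wells lacking importin beta; nearly all actives have a fitted effect of over 15% in size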
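FRET biosensor (snurportin 1 IBB flanked by EYFP and cerulean), 50 nM, with compound 5 min, then 0.125 microM importin beta in PBS, 1 mM DTT, 0.02% Tween-20, 0.1% BSA. CFP/YFP ratio read after 45 min at room temperature; pre-read flags interference.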
Rango release inh = prevents RanGTP from dissociating the Rango-importin beta complex. Potency, µM (top dose mostly 46.1 µM), for inactives: top-dose activity change, negative = inhibition. Biochemical FRET Rango-importin beta, RanGTP-induced dissociation. AID 540253. O95149+P62826. 340,000 compounds, 0.071% hits; note: potency is the fitted concentration of half-maximal effect; % of control where 0% means no effect; nearly all actives have a fitted effect of over 45% in size
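Compounds sat 5 min at room temperature with 0.1 uM Rango biosensor plus 0.25 uM importin beta, then FRET pre-read. RanGTP-RCC1 (0.6 uM Ran, 2mM GTP, 0.2 uM RCC1) added for 45 min, and the CFP/YFP post-read measured blocked complex dissociation.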
* marks the source's active call; other numbers are inactive results; ? = inconclusive; nt = no result given; [ ] = remark or other dose. Unless noted, calls come from the whole dose curve.

SMILES	PTAP TSG101 blk	DRD3 antagonist	DRD3 agonist	MmCpn inh	Rango complex inh	Rango release inh
Cc1cc(C)n(CCNC(=O)c2cc(COc3c(F)cccc3F)on2)n1	-4.8%	-25.3	3.7	2.7%	?	1.7%
CC(C)NC(=S)N(C)C1(c2ccccc2Cl)CCCCC1=O (stereo not given)	-1.4%	-2.0	10.4	2.1%	6.4%	?
CC/C(=C(\c1ccc(O)cc1)c1ccc(OCCN(C)C)cc1)c1ccccc1	-1.4%	-7.0	-49.7	-1.9%[15.4 µM]	3.3%	0.6%
Cc1ccc(CNC(=O)Cn2ccn(-c3cccc(Cl)c3)c(=O)c2=O)cc1	nt	nt	5.4	nt	nt	nt
CCOc1ccccc1NC(=O)c1nc(S(=O)(=O)Cc2ccccc2)ncc1Cl	-2.6%	-106.6*	-24.2	-2.0%	?	-9.9%
CC(C)COc1cccc(-c2cc(C(=O)N/N=C/c3ccncc3)c3ccccc3n2)c1	?	66.2	33.8*	0.2%	-0.4%	-1.9%
Cc1ccccc1OCC(O)CN1CCN(CC(O)COc2ccccc2C)CC1 (stereo not given)	-9.0%	-57.4*	-18.0	1.1%	-0.1%	13.9%
COc1cc(/C=C2/C(=N)N3C(=NC2=O)SN=C3S(=O)(=O)C(C)C)ccc1OC(=O)c1ccco1	-9.5%	-9.0	4.9	-14.6%	?	8.2µM*
C=CCc1cc(Cl)ccc1OCCOCCNCCOC	0.2%	-15.8	-29.9	-0.4%	3.7%	1.0%
Fc1cccc(Cc2c(-c3ccccc3)nc3c(Cl)cc(C(F)(F)F)cn23)c1	nt	-22.1	62.0*	nt	nt	nt
CCOC(=O)c1ccc(Nc2nc(=O)c3cccnc3s2)cc1	nt	-69.7*	3.4	0.4%	-0.1%	0.3%
COc1ccc(NC(=O)c2ccccn2)cc1S(=O)(=O)N1CCOCC1	-11.0%	?	-10.9	-0.7%	-1.8%	-2.7%
COc1ccc(C(CNS(=O)(=O)c2ccc(NC(C)=O)c(OC)c2)N2CCCC2)cc1 (stereo not given)	-5.5%	-53.9*	-2.0	1.5%	-2.4%	-13.7%
Clc1ccccc1OCc1nnc(-c2ccccc2Br)o1	6.5%	42.4	-0.8	-4.8%	0.1%	5.8%
COc1cc2c(cc1OC)CN(C(=O)C(C)(C)C)CC2	-9.1%	14.0	-1.0	-0.2%	-0.1%	19.1%
Cc1cccc(NC(=S)NC2CCN(Cc3ccccc3)CC2)c1C	-3.4%	-53.2*	-0.8	0.8%	0.7%	21.9%
O=C(CN1C2=NCCCN2c2ccccc21)c1ccc(Br)s1	-0.6%	-53.6*	-15.7	-3.0%	4.6%	3.0%
Cc1occc1C(=O)NNC(=S)Nc1cccc([N+](=O)[O-])c1	3.1%	-108.9*	-6.7	2.4%	-0.5%	9.9%
CC1(C(=O)Nc2ccc3c(c2)OCCO3)CCN1C(=O)C1(c2ccc(Cl)cc2)CC1 (stereo not given)	nt	2.9	3.0	nt	nt	nt
Cn1c(-c2ccc(N)cc2)nc2ccccc21	-1.9%	11.8	1.1	-9.3%	3.9%	-11.5%
Oc1c(Cl)cc(CN2CCOCC2)c2cccnc12	-3.1%	?	-8.0	-1.9%	4.2%	-16.4%
CCN1CCCC1CNC(=O)c1ccc(Sc2ccc(F)cc2)c([N+](=O)[O-])c1 (stereo not given)	0.4%	-76.7*	-7.7	-3.9%	9.6%	14.6%
Cc1ccc(C(=O)N2CCN(Cc3ccc4c(c3)OCO4)CC2)cc1C	-7.2%	-62.5*	-24.6	0.0%	1.1%	-8.6%
COc1ccccc1Cn1cc(C(=O)c2ccc(F)cc2)c(=O)c2cc3c(cc21)OCO3	nt	nt	7.2	nt	nt	nt
C=CCc1ccccc1OCCNCCCOC	-4.4%	-102.1*	-26.3	2.5%	-0.7%	21.1%
SMILES	PTAP TSG101 blk	DRD3 antagonist	DRD3 agonist	MmCpn inh	Rango complex inh	Rango release inh
CS(=O)(=O)N1CCc2cc(C(=O)Nc3ccc(Cl)cc3)ccc21	1.5%	?	93.7*	1.2%	0.5%	3.5%
Cc1cccc(C)c1C(OCCN(C)C)C1CCCCC1 (stereo not given)	-0.5%	-89.3*	16.5	-1.4%	4.5%	9.8%
Cn1c(CCCNC(=O)c2cccs2)nc2ccccc21	-0.7%	-1.9	-13.4	-1.2%	0.5%	-0.5%
Cc1ccc(NC(=S)NCCC(c2ccccc2)c2ccccc2)c(C)c1	-1.9%	-66.6*	-2.2	4.2%	0.0%	-12.9%
CS(=O)(=O)c1ccc(C(=O)OCC(=O)NCc2cccs2)cc1[N+](=O)[O-]	-0.9%	-59.7*	-10.6	2.9%	-0.4%	3.9%
Cc1cccc(C)c1NC(=O)c1nc(SC(C)C)ncc1Cl	nt	nt	45.2*	nt	nt	nt
Cc1cc(Nc2ccc(Br)c(C)c2)n2nc(-c3ccco3)nc2n1	nt	nt	2.4	nt	nt	nt
Oc1cccc(/C=C/c2ccc3cccc(O)c3n2)c1	-4.4%	?	1.1	0.1%	4.4%	-8.4%
CN1CCN(C(=O)c2ccc(COc3ccc(Cl)cc3Cl)cc2)CC1	-5.1%	-88.7*	-22.4	-2.2%	-3.9%	-1.1%
Cc1ccc(-n2ncc(C(=O)N3CCN(C(=O)c4ccco4)CC3)c2-n2cccc2)cc1	-6.0%	39.4	5.3	-1.8%	-0.3%	1.3%
CSc1ccc(CN2CCN(Cc3ccccc3)C(CCO)C2)cc1 (stereo not given)	0.3%	?	-23.4	-1.2%	1.7%	0.0%
Cc1c(C(=O)N2CCCC2)sc(NC(=O)c2ccc(Cl)cc2)c1C#N	-6.5%	-55.1*	-4.2	0.6%	?	?
Cc1ccccc1-n1nc(C)c2cc(C(=O)NCc3cccnc3)sc21	-4.3%	-60.3*	-49.8	-3.2%	1.7%	6.2%
CN1CCN(c2nc(Nc3cccc(C(F)(F)F)c3)nc(N3CCOCC3)n2)CC1	-2.7%	-98.4*	-30.0	0.0%	2.5%	1.1%
O=C(Cc1ccccc1)Nc1ccccc1N1CCOCC1	-3.4%	-52.4*	4.9	-0.7%	-3.1%	0.7%
CCCCOc1ccc(CNC(=O)Cn2ncn3c(cc4cc(F)ccc43)c2=O)cc1	nt	nt	-4.4	nt	nt	nt
COc1cc(OC)c(NC(=S)Nc2cc(Cl)cc(Cl)c2)cc1Cl	1.9%	9.2	5.6	-2.5%	0.1%	-9.4%
CCOC(=O)CN1C(=O)NC2(CCCc3ccccc32)C1=O (stereo not given)	-6.7%	-68.4*	-15.0	-2.9%	-0.4%	8.1%
COC(=O)c1ccc(NC(=O)CCNS(=O)(=O)c2cccc3nsnc23)cc1	nt	nt	4.7	nt	nt	nt
CCCCC(c1nnnn1CC1CCCO1)N1CCN(c2ccccc2)CC1 (stereo not given)	-0.4%	7.7	-3.5	-1.9%	5.1%	?
Cc1cc(C)c(S(=O)(=O)/N=C2\C=C(NS(=O)(=O)c3ccccc3)C(=O)c3ccccc32)c(C)c1	-7.6%	-13.4	-6.8	-0.3%	-4.7%	-6.0%
